# Laboratory results: PubChem BioAssay AID686979 (National Center for Advancing Translational Sciences (NCATS), 2013)
# The whole screen tested about 420,000 compounds, of which about 50,000 (12%) were called active. Inconclusive results (about 26%) are left out. Many of the other results were omitted from the sample, so actives are more common in it than they were. Unmarked numbers belong to inactive results. The call rests on the fitted dose curve; in most records, active means well fitted inhibition curve with a large enough effect; inconclusive means small, poorly fitted or top-dose-only effect; inactive means flat fitted curve, though single readings scatter.
# Test: qHTS for Inhibitors of human tyrosyl-DNA phosphodiesterase 1 (TDP1): qHTS in cells in presence of CPT; further: nearly all actives have a fitted effect of over 55% in size
# Settings: chicken DT40 Tdp1-/-;hTDP1 cells + 20 nM CPT, ATP luminescence, 48 h; series mostly up to 46.2 µM; activity change, negative = growth inhibition: at the top concentration
# Procedure, shortened: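 Cell growth measured by CellTiter-Glo luminescence after a minimum 48 h, 37 C compound exposure with 20 nM CPT in Tdp1-knockout DT40 cells stably expressing hTDP1, seeded 400/well; qHTS titration format.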
# On the % scale 0 is the no-effect control and ±100 the full control effect; potency means the concentration at half of the fitted maximal effect.
Structure (SMILES),"activity change, negative = growth inhibition",Potency
COc1ccc(/C=N/NC(=O)c2ccc(Cl)cc2)cc1COC(C)=O,-3.77%,–
CN1CCN(C(=O)c2ccccc2NC(=O)COc2ccccc2Cl)CC1,-15.8%,–
O=C(COC(=O)c1ccccc1OCCOc1ccccc1)Nc1cccc(Br)c1,-12%,–
Cc1ccc2nc(Nc3ccccc3O)nc(-c3ccccc3)c2c1,-22.7%,–
Cc1c(C(=O)NC(C)C2CC3CCC2C3)cccc1[N+](=O)[O-] (stereo not given),-8.19%,–
CCCc1cc(C(=O)Nc2ccc(Cl)cn2)cs1,0.0898%,–
Cc1ccc(-c2csc(-c3c[nH]c4ccccc34)n2)cc1,–,16.4 µM (active)
CCOc1ccc(C2=CC(c3ccccc3)n3ncnc3N2)cc1 (stereo not given),-29.3%,–
CN(C)C(=O)c1ccc(NC(=O)c2ccccc2-c2ccccc2)cc1,21.7%,–
CC(=O)N1CCc2ccc(N)cc21,5.64%,–
CC1CN(C(=S)Nc2cccc(F)c2)CC(C)O1 (stereo not given),-2.76%,–
COc1c(C=O)c(CCN(C)C(=O)c2ccc(F)cc2)cc2c1OCO2,1.5%,–
COc1ccc(C(=O)Nc2ccc(N3CCC(C)CC3)cc2)cc1Br,8.77%,–
CC1(C)CCc2cc(S(=O)(=O)N3CCN(c4nc(-c5cccs5)nc5ccccc45)CC3)ccc2O1,-8.77%,–
O=C(/C=C/c1ccccc1[N+](=O)[O-])NCC1CCCO1 (stereo not given),-3.02%,–
CCOc1ccc(N2CC(C(=O)N/N=C/c3sccc3C)CC2=O)cc1 (stereo not given),9.79%,–
COc1ccc(-c2nc3c4ccccc4n(CC(=O)Nc4ccc(C(C)=O)cc4)c(=O)n3n2)cc1,-4.12%,–
CCOc1ccccc1N(CC)C(=O)Nc1cn(C)c(=O)c2ccccc12,-28.1%,–
O=C(CCC(=O)OCc1cccc(C(=O)Oc2ccccc2)c1)Nc1cccc2ccccc12,-26.9%,–
Cn1nccc1CNC(=O)c1ccnn1C,0.35%,–
COC(=O)c1sccc1NC(=O)c1cc(OC)c(OC)c(OC)c1,-25.4%,–
CCCCNC(=O)C(=O)c1ccccc1NC(C)=O,–,inactive
CC(C)c1c(C(=O)N/N=C/c2ccc(-c3ccccc3)cc2)nnn1-c1nonc1N,4.68%,–
O=C(c1ccco1)N1CCN(C(=O)c2cc(-c3ccccc3F)no2)CC1,-22.9%,–
Cc1ccc2nc(-c3ccc(O)cc3)c(Nc3ccc4c(c3)OCO4)n2c1,–,23.1 µM (active)

Structure (SMILES),"activity change, negative = growth inhibition",Potency
O=C1NCC(c2ccccc2)(c2ccccc2)C(=O)N1,8.39%,–
COC(=O)C1=C(Nc2ccc(OC)cc2)C=C(C)C(C(=O)OC)C1c1ccc(C)cc1 (stereo not given),–,16.4 µM (active)
O=C1NC[C@H](CCCCN2CCN(CCc3ccccc3)C(=O)C2=O)N(CC2CCCCC2)C1=O,1.13%,–
Cc1c(CCC(=O)N[C@@H](CC(C)C)C(=O)O)c(=O)oc2c(C)c3oc4c(c3cc12)CCCC4,-3.78%,–
CC(=O)c1nn(-c2ccccc2)c(=Nc2ccccc2)cc1C,-5.14%,–
CC(C)(C)c1ccc(S(=O)(=O)N2CCN(C(=O)c3ccc4c(c3)C(=O)N(Cc3ccncc3)C4=O)CC2)cc1,-0.99%,–
CC1(C)C2CCC1(CS(=O)(=O)NCCc1c[nH]c3ccccc13)C(=O)C2 (stereo not given),-2.02%,–
CC(=O)c1cc(-c2ccccc2)[nH]c1N1CCCC1,–,16.4 µM (active)
CCN(CC)C(=O)c1nc[nH]c1C(=O)N(C)Cc1ccccc1,4.56%,–
Cc1ccc2nc(-c3ccncc3)cc(C(=O)Nc3ccc4c(c3)OCCO4)c2c1,–,18.4 µM (active)
Cc1[nH]c(C)c(S(=O)(=O)N2CCN(c3cccc(C(F)(F)F)c3)CC2)c1C(=O)N1CCCC1,–,18.4 µM (active)
CCOc1ccc(CNC(=O)C2CCCN(c3nnc(C)c4c(C)n(-c5ccccc5)nc34)C2)cc1 (stereo not given),–,13 µM (active)
O=C(NCc1ccccc1)c1ccc2c(c1)nc1n2CCCCC1,-4.9%,–
Cc1ccc2[nH]c(=O)c(CC=C(Cl)Cl)c(C)c2c1,-6%,–
O=C(O)CCCCCCCCCC[n+]1ccccc1,3.14%,–
O=C(CN1CCC(O)(c2ccccc2)CC1)Nc1ccc2c(c1)OCCO2,-0.373%,–
O=C(Nc1ccc(Br)c2cccnc12)c1ccc(Cn2cc([N+](=O)[O-])cn2)o1,–,16.4 µM (active)
COc1cccc(CC(=O)Nc2nc(-c3ccc(OC)c(OC)c3)cs2)c1,-62.3%,–
COc1ccc(CCNC(=O)Cn2c(=O)n(-c3ccccc3)c(=O)c3c(C)c(C)sc32)cc1OC,-27.4%,–
COc1cccc(CNC(=O)[C@@H]2CCCN2C(=O)[C@@H]2CCCN2C(=O)c2ccccc2)c1,-27.4%,–
O=C(Nc1ncccc1O)c1ccc(S(=O)(=O)N2CCCC2)cc1,–,14.6 µM (active)
Cc1ccc(CSCC2Nc3ccc(C(=O)N4CCN(c5ccc(F)cc5)CC4)cc3NC2=O)cc1 (stereo not given),–,16.4 µM (active)
Cc1ccc(C)c(S(=O)(=O)N2CCN(CC(=O)Nc3ccc([N+](=O)[O-])cc3)CC2)c1,–,14.6 µM (active)
COc1ccc(NS(=O)(=O)c2cccc(C(=O)NCCc3ccc(S(N)(=O)=O)cc3)c2)cc1,-12.7%,–
N#C/C(=C(/O)COC(=O)COc1ccc(Cl)cc1)c1nc2ccccc2[nH]1,–,4.11 µM (active)

Structure (SMILES),"activity change, negative = growth inhibition",Potency
O=C(O)CSc1c2c(nc3cc(C(=O)Nc4cccc(C(F)(F)F)c4)ccc13)CCCC2,-7%,–
COc1ccc(C(C)C)cc1S(=O)(=O)Nc1ncn[nH]1,6.77%,–
CSc1sc(C)cc1C1C(C#N)=C(N)N(c2cccnc2)C2=C1C(=O)CCC2 (stereo not given),–,11.6 µM (active)
CC[C@]12c3[nH]c4ccc(Cl)cc4c3CCN1C(=O)[C@@H](CC(=O)NCCCOC)C[C@@H]2C(=O)N1CCN(C(=O)c2ccco2)CC1,-26.2%,–
O=C(c1ccc2c(c1)N(Cc1ccc(F)cc1)C(=O)CS2)N1CCOCC1,-2.88%,–
CCOC(=O)C1CCN(C(=O)COC(=O)C2CCN(S(=O)(=O)c3ccc4c(c3)OCCO4)CC2)CC1,7.75%,–
CC(=O)Nc1cc(-c2ccc(N3CCN(C)CC3)cc2)cn2c(-c3ccc(F)cc3)cnc12,–,5.17 µM (active)
CCOCCCNCc1ccc(OCc2ccc(F)cc2)c(OC)c1,-17.6%,–
O=c1[nH]snc1-c1c(Cl)cccc1Cl,6.18%,–
CC1=C(C)CC2C(=O)N(c3cccc4ccccc34)C(=O)C2C1 (stereo not given),–,18.4 µM (active)
C/C(=N\Nc1ccc(S(N)(=O)=O)cc1[N+](=O)[O-])c1cccs1,-4.25%,–
CC(C)(C)CN1CCNC(=O)C1CC(=O)NC1Cc2ccccc2C1 (stereo not given),1.17%,–
CC1=NN(C(=O)Cc2ccc(C)cc2)C(O)(c2cccnc2)C1 (stereo not given),-20.6%,–
Cc1ccccc1NC(=O)c1ccccc1NS(=O)(=O)c1cccc2cccnc12,6.92%,–
C=CC(=O)c1ccc2ccccc2c1,–,2.91 µM (active)
CO[C@]1(NC(=O)CSC(F)F)C(=O)N2C(C(=O)O)=C(CSc3nnnn3CCO)CO[C@H]21,1.05%,–
O=S(=O)(Nc1cccc(-n2cnnn2)c1)c1cnc(Cl)c(Cl)c1,-19.4%,–
O=C1CCN(Cc2ccc([N+](=O)[O-])cc2)CCN1[C@H](CO)Cc1ccccc1,-9.24%,–
CCOc1ccc(CNC(=O)c2ccc3nc(CC)c(CC)nc3c2)cc1OC,-29.6%,–
CC(=O)Nc1ccc(-c2csc(NC=C3C(=O)OC(C)(C)OC3=O)n2)cc1,-8.37%,–
CC(O)c1nc2c(c(=O)n(C)c(=O)n2C)n1C (stereo not given),5.09%,–
CC(C)(C)S(=O)(=O)c1ccccc1-c1noc(-c2ccccc2)c1C(N)=O,14.1%,–
Cc1cccc(CSc2nnc(NC(=O)CSc3nnc(C)s3)s2)c1,-20.9%,–
COC(=O)[C@H]1[C@H]2C[C@H]3c4[nH]c5ccccc5c4CCN3C[C@@H]2CC[C@@H]1O,-1.82%,–
COC(=O)Cc1csc(Nc2c(C)n(C)n(-c3ccccc3)c2=O)n1,5.14%,–

Structure (SMILES),"activity change, negative = growth inhibition",Potency
CCCNC(=S)NC1CC2CCCC(C1)N2CC(C)C (stereo not given),-8.26%,–
O=C(NCCc1c[nH]c2ccccc12)c1cccc(Br)c1,-16.9%,–
CCOc1ccc(OCC(=O)OC(C)C(=O)NC2CCCCC2C)cc1 (stereo not given),-20.9%,–
COc1ccc(CN2CCNC(=O)C2CC(=O)N(C)Cc2ccccn2)cc1OC (stereo not given),3.3%,–
c1csc(-c2nc(-c3ccncc3)no2)c1,1.73%,–
C#CCOCCOCCOCCNc1nc(N2CCN(C(=O)Cn3cc(CCO)nn3)CC2)nc(N2CCN(C(=O)[C@H](CCCCN)n3cc(CCCC)nn3)CC2)n1,0.815%,–
CCNC(=O)CCc1nc(-c2ccc(C(C)(C)C)cc2)no1,–,16.4 µM (active)
S=c1[nH]nc(COc2ccccc2)n1-c1ccccc1,-1.82%,–
COc1ccc(CCc2nc(-c3cccs3)no2)cc1,4.51%,–
Cc1ccc(S(=O)(=O)N2CCOCC2)cc1C(=O)OC1CCCCC1=O (stereo not given),-10.5%,–
Cc1cccc(NC(=O)c2nnn(-c3cccc(C(F)(F)F)c3)c2N)c1,-0.269%,–
CCOC(=O)C1CCCN(C(=O)Cn2ncc3c(=O)oc4ccc(C)cc4c32)C1 (stereo not given),-12.6%,–
CC1(C)Cc2c(sc(NC(=O)C(=O)N3CCOCC3)c2C#N)CO1,–,20.6 µM (active)
COc1ccc(N2CCN(c3nc(-c4ccccc4F)nc4ccccc34)CC2)cc1,–,20.6 µM (active)
CCC(=O)c1ccc(OCC(O)CN2CC(C)OC(C)C2)cc1 (stereo not given),9.25%,–
CN(CC(=O)Nc1ccc(F)cc1)CC(=O)N1CCCCC1,4.19%,–
COC(=O)N/N=C/c1c[n+]([O-])c2ccccc2[n+]1[O-],-9.69%,–
Cc1ccc(SCc2c(C(=O)N/N=C/C3CC=CCC3)nnn2-c2nonc2N)cc1 (stereo not given),-6.45%,–
CC1CCN(S(=O)(=O)c2ccc3ncn(CC(=O)N(C)C4CCCCC4)c(=O)c3c2)CC1,24.6%,–
CCc1nn(CC(=O)NCC(C)c2ccccc2)c(=O)c2cc3occc3n12 (stereo not given),-15.7%,–
O=C(NNC(=O)c1ccc(-c2ccccc2)cc1)Nc1ccccc1,-6.03%,–
CC1(C(=O)NCc2ccccc2)CN(S(C)(=O)=O)CC(=O)N1CC(F)(F)F (stereo not given),-1.16%,–
O=C(COc1ccc2c3c(c(=O)oc2c1)CCCC3)NCC(O)c1ccccc1 (stereo not given),–,20.6 µM (active)
Cc1ccnc(NS(=O)(=O)c2ccc(NC(=O)c3ccc(S(=O)(=O)N(C)C)cc3)cc2)n1,-11.2%,–
COc1cc2c(-c3ccc4c(c3)OCO4)c(-c3ccsc3)oc(=O)c2cc1OC,–,16.4 µM (active)
